Compounds without any hit were thinned out: in the full panel of roughly 83,000, 20% have a hit.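 Note: values are percent growth. 100 is the growth of untreated cells, values between 100 and 0 indicate rising inhibition; between -100 and 0 indicates cell death.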 Values without a mark were called inactive. Calls of active or inactive are those of the source. How the source made its calls: active means growth percent below 10; inactive means the rest.
What was measured:
Assay in all cases: NCI-60 one-dose screen, 48 h (100 = growth as untreated, 0 = no growth, -100 = all killed)
Details in all cases: 10 µM unless noted
DU-145 prostate = tested on: DU-145 prostate
K-562 leukemia = tested on: K-562 leukemia
MALME-3M melanoma = tested on: MALME-3M melanoma
MDA-MB-231 breast = tested on: MDA-MB-231 breast
RXF 393 renal = tested on: RXF 393 renal
SF-268 CNS = tested on: SF-268 CNS
SF-295 CNS = tested on: SF-295 CNS
SF-539 CNS = tested on: SF-539 CNS
UACC-257 melanoma = tested on: UACC-257 melanoma
M14 melanoma = tested on: M14 melanoma
HCT-15 colon = tested on: HCT-15 colon
HT29 colon = tested on: HT29 colon
SNB-75 CNS = tested on: SNB-75 CNS
SNB-19 CNS = tested on: SNB-19 CNS
U251 CNS = tested on: U251 CNS
PC-3 prostate = tested on: PC-3 prostate
SK-MEL-5 melanoma = tested on: SK-MEL-5 melanoma
UACC-62 melanoma = tested on: UACC-62 melanoma
LOX IMVI melanoma = tested on: LOX IMVI melanoma
SK-MEL-28 melanoma = tested on: SK-MEL-28 melanoma

| Structure (SMILES) | growth (DU-145 prostate) | growth (K-562 leukemia) | growth (MALME-3M melanoma) | growth (MDA-MB-231 breast) | growth (RXF 393 renal) [%] | growth (SF-268 CNS) [%] | growth (SF-295 CNS) | growth (SF-539 CNS) | growth (UACC-257 melanoma) [%] | growth (M14 melanoma) | growth (HCT-15 colon) [%] | growth (HT29 colon) | growth (SNB-75 CNS) | growth (SNB-19 CNS) [%] | growth (U251 CNS) [%] | growth (PC-3 prostate) | growth (SK-MEL-5 melanoma) | growth (UACC-62 melanoma) [%] | growth (LOX IMVI melanoma) | growth (SK-MEL-28 melanoma) [%] |
| --- | --- | --- | --- | --- | --- | --- | --- | --- | --- | --- | --- | --- | --- | --- | --- | --- | --- | --- | --- | --- |
| COc1ccc(C2C(c3ccccc3)C(=O)N2c2cc(OC)c(OC)c(OC)c2)cc1I (stereo not given) | 7.36% (active) | 6.76% (active) | 80.1% | 23.3% | 24.2 | 34.9 | 17.9% | 1.87% (active) | 47.9 | 8.46% (active) | 13.1 | 1.74% (active) | 57.5% | 33.4 | 15.4 | 22.2% | -41% (active) | 28.1 | 24.3% | 60.3 |
| COc1ccc2c(c1)Oc1nc(N)c(C#N)c(N)c1C2Sc1ccc(O)cc1 (stereo not given) | 105% | 14.6% | 70.8% | 79.4% | 90.8 | 95 | 104% | 99.4% | 105 | 103% | 65.7 | 102% | 89.7% | 106 | 86.5 | 95.9% | 90.3% | 101 | 87.4% | 105 |
| O=C(CN1N=C(c2ccc(F)cc2)CCC1=O)Nc1nc2ccccc2s1 | 84.6% | 30.1% | -70.4% (active) | -85.5% (active) | 45.8 | 48 | -46.9% (active) | -82.6% (active) | 88.1 | 41.4% | 86 | 1.85% (active) | -49.1% (active) | 94.4 | 16 | 5.7% (active) | 89.3% | 79.6 | -89.5% (active) | 100 |
| C=C1C(=O)O[C@H]2[C@H]1CC/C(COC(=O)NCC(=O)Nc1ccc(OC)c(C(N)=O)c1O)=C\CC[C@@]1(C)O[C@@H]21 | 66.4% | 8.95% (active) | 59.7% | 68.2% | 16.5 | 70.8 | 101% | 7.54% (active) | 53.3 | 62.9% | 91.2 | 18.8% | 76.9% | 73.9 | 62.6 | 85.7% | 76.4% | 42.8 | 55.8% | 47.9 |
